Assay outcomes as filed in PubChem BioAssay.
HPGD block: HPGD (human) dehydrogenase inhibition; hit rate 4.3% among 150,000; purified HPGD, NADH fluorescence kinetic, PGE2 substrate; AID 894; P15428; Potency, µM, most hits filed as inhibitors
Target sequence (P15428 whole entry, looked up): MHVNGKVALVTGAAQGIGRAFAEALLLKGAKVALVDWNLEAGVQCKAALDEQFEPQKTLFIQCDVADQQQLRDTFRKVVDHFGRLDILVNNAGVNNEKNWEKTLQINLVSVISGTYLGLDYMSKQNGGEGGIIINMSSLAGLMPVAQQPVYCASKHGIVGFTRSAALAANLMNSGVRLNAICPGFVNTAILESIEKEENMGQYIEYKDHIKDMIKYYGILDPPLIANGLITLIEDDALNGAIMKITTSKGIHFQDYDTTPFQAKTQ
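NADH formation kinetics: reaction with 30 uM PGE2 and 1 mM NAD+ (final), 20 nM enzyme, Tris-HCl pH 8 with Tween 20, after 15 min compound preincubation at room temperature. Fluorescence change, last versus first of five reads.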
HTT cytoprotect: cytoprotection in Huntington HTT-Q103 PC12 cell model | PC12 HTT-Q103 induced, cytoprotection, ATP luminescence, 40 h | Potency, µM (series often up to 56.4 µM), most hits filed as activators | hit rate 0.14% among 230,000 | AID 1471; active = well fitted curve in the direction sought with a large enough effect; inconclusive = small, poorly fitted or top-dose-only effect, or another doubt; inactive = no such curve, though single readings can be large; an effect the other way counts as inactive or inconclusive; also: nearly all actives have a fitted effect of over 45% in size
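Stable PC12 Q103-GFP cells in serum-supplemented, phenol red-free DMEM; induction by tebufenozide at 100 nM final; compound dose series; cell viability quantified luminescently from ATP.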
ALDH1A1 inh: inhibitors of human aldehyde dehydrogenase 1A1; Purified ALDH1A1, NADH fluorescence, propionaldehyde substrate; hit rate 7.3% among 220,000; Potency, µM (series often up to 75.3 µM), hits mostly inhibitors
Target sequence (P00352 whole entry, looked up): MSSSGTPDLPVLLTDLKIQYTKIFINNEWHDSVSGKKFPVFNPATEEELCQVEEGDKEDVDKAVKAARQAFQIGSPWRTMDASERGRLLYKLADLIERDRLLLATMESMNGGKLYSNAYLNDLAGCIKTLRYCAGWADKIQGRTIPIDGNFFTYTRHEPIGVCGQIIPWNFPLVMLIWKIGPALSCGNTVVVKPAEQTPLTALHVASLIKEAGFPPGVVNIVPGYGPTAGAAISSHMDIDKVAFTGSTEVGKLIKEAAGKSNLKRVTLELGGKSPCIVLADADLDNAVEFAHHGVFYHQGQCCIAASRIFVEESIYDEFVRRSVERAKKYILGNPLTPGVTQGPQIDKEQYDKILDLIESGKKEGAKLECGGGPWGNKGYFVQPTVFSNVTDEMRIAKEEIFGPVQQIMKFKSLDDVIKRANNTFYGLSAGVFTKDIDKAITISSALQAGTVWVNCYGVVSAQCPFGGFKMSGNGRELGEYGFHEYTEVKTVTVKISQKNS
Lamin A splicing: changes lamin A minigene splicing in HeLa cells. Potency, µM (top dose mostly 46.1 µM), usual class: inhibitors. HeLa LMNA splicing GFP/RFP minigene ratio, 48 h. AID 1487. hit rate 0.01% among 200,000; active = well fitted inhibition curve with a large enough effect in the signal ratio, with a control signal flat, not every such curve was filed as active; inconclusive = small, poorly fitted or top-dose-only effect, or effect the other way, or a change in a side signal; the % refers to the signal ratio
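S3 HeLa stable clones carrying a lamin A-EGFP splicing minigene plus DsRed2 were seeded at 600 cells/well in Opti-MEM with 2% FBS, pin-dosed and incubated 48 h at 37°C. Acumen cytometry (488 nm) gave the GFP/RFP total-intensity ratio.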
HttQ103 aggreg: reduces HttQ103-GFP aggregates in PC12 cells; Potency, µM (top dose mostly 46.1 µM), actives largely listed as inhibitors; AID 1688; PC12 HttQ103-GFP aggregates, Acumen cytometry, 40 h; hit rate 1.1% among 220,000; active = well fitted curve in the direction sought with a large enough effect; inconclusive = small, poorly fitted or top-dose-only effect, or another doubt; inactive = no such curve, though single readings can be large; an effect the other way counts as inactive or inconclusive; also: nearly all actives have a fitted effect of over 60% in size
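PC12 cells with ecdysone-inducible HTT exon1 Q103-GFP, induced by 100 nM tebufenozide, given compounds in a concentration series. GFP aggregates (1–25 um, 6 SD above background) counted in lysates by laser-scanning cytometry, 488 nm excitation.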
JMJD2E inh: inhibitors of human JMJD2E histone demethylase; B2RXH2; JMJD2E catalytic domain, FDH-coupled NADH fluorescence (FDH is formaldehyde dehydrogenase); Potency, µM (titrated, usually from 57.1 µM), hits mostly inhibitors; hit rate 1.6% among 230,000; also: nearly all actives have a fitted effect of over 50% in size
Hits are given with their value; n = inactive; u = inconclusive; x = no result given; [ ] = another dose, or the depositor's remark. The list is not random: actives were taken first. Their share in the collection is about 9.2%. Unless noted, calls follow the shape of the dose curve; as a rule, active = well fitted inhibition curve with a large enough effect (not every such curve was filed as active); inconclusive = small, poorly fitted or top-dose-only effect, or another doubt; inactive = no such curve, though single readings can be large or run the other way.

SMILES	HPGD block	HTT cytoprotect	ALDH1A1 inh	Lamin A splicing	HttQ103 aggreg	JMJD2E inh
COC(=O)c1ccccc1NC(=O)CN1C(=O)c2ccccc2S1(=O)=O	n	n[0.074 µM]	25µM	n	n	n
CCOc1ccc(-c2nnc(SCC(=O)Nc3cccc(OC)c3)nc2-c2ccc(OCC)cc2)cc1	x	x	x	n	x	x
Cc1ccc(S(=O)(=O)NNC(=S)Nc2ccccc2)cc1	11.2µM	n	7.51µM	n	n	n
O=C(Cn1nc(Cl)nc1Cl)c1ccc2c(c1)OCCO2	n	n[0.074 µM]	1.12µM	n	n	n
O=C(CSc1ccccn1)N/N=C/c1cc([N+](=O)[O-])ccc1O	x	n[10 µM]	x	x	n[9.22 µM]	13µM
Cc1cccc(Nc2nc3ccccc3s2)c1C	n	x	n	u	n	n
CC(C)(C)c1ccc(S(=O)(=O)Nc2ccc(Cc3ccncc3)cc2)cc1	n	n[10 µM]	1.1µM	u	u	n
O=C(CSc1ccc2ccccc2n1)c1ccccc1	x	n[10 µM]	x	x	n[9.22 µM]	n
C#CCCCO/N=C1/[C@H]2O[C@@H]2[C@@H](O)[C@H]2[C@H]1CCn1c(=O)n([C@@H](CC)c3ccccc3)c(=O)n12	x	n[10 µM]	n[13.5 µM]	x	x	x
CN1CCN(c2ncc3ncc(=O)n(Cc4cccs4)c3n2)CC1	u	n	u	x	x	x
COc1cc(C(=S)N2CCCCC2)ccc1OCC(=O)N1CCCC1	n	n	22.4µM	n	n	n
C=CCOC(=O)C(=O)/C=C/c1csc2ccccc12	x	n[10 µM]	10µM	x	n[9.22 µM]	n
CN(C)c1cccc(C(=O)Nc2nc3ccc(S(=O)(=O)N4CCCC4)cc3s2)c1	x	x	x	n	x	x
CC1(C)CC(=O)C=C(Nc2ccccc2F)C1	22.4µM	n	u	n	n	n
Fc1ccccc1CSc1nc2ncccc2[nH]1	18µM	n[10 µM]	22µM	n	n	n
Cc1cc(C)nc(NS(=O)(=O)c2ccc(NC(=O)CN3C(=O)C4CC=CCC4C3=O)cc2)n1 (stereo unspecified)	x	n	31.6µM	x	n	n
O=C(CSc1ccccn1)N/N=C/c1ccccc1[N+](=O)[O-]	n	n[10 µM]	u	n	n	n
Cc1cc(C(=O)Nc2sc3c(c2C#N)CCC3)no1	n	n	u	n	n	n
Cc1cc(NC(c2cccnc2)c2ccc3cccnc3c2O)no1 (stereo unspecified)	n	n	n	u	u	u
COC(=O)c1cc(N2C(=O)C3C(C2=O)C2(C)C=CC3(C)O2)ccc1Cl (stereo unspecified)	2.8µM	n[10 µM]	0.11µM	u	u	n
CC(C)(C)OC(=O)N1CCC(c2c(C(=O)NC3CCCCC3)cnn2-c2cccc(F)c2)CC1	x	x	x	n	x	x
O=C(c1csnn1)N1CCC2(CC1)CN(C(c1ccccc1)c1ccccc1)C2	n	u	n	x	x	x
Cc1sc2nc(CN3CCOCC3)nc(N3CCOCC3)c2c1C	n	n	14µM	n	u	u
NCCCCCc1nnc(SCC(N)=O)o1	x	n	n	x	n	n
COc1cccc(-c2ccc3ncnc(N4CCOCC4)c3c2)c1	x	n	n	u	x	x
SMILES	HPGD block	HTT cytoprotect	ALDH1A1 inh	Lamin A splicing	HttQ103 aggreg	JMJD2E inh
COC(=O)c1ccc(C(=O)OC)c(NC(=O)COc2ccccc2OC)c1	n	n[0.074 µM]	13µM	n	n	n
COC(=O)[C@@]1(Cc2ccc(OC)cc2)[C@H]2c3cc(C(=O)N(C)C)n(Cc4cc(C)n(C)n4)c3C[C@H]2CN1C(=O)c1ccccc1	n	n	n	x	x	n
O=C(CSc1ccc(-c2ccccn2)nn1)c1ccc([N+](=O)[O-])cc1	x	n	1µM	x	n	n
CC(=C\C(=O)O)/C(=C/c1ccc(C)o1)C(=O)O	n	x	22.4µM	n	u	n
O=C1/C(=C/C=C/c2ccco2)SC(=S)N1NS(=O)(=O)c1ccccc1	x	n[10 µM]	x	x	n[9.22 µM]	15.8µM
CCCCN1C(=O)/C(=c2\sc3nc(=O)c(-c4ccccc4)nn3c2=O)c2ccccc21	25µM	n	4.5µM	n	n	n
CC(=O)Nc1cccc(NC(=O)CSc2nccn2C2CCCC2)c1	x	x	x	n	x	x
Cc1ccc(CNC(=O)C(Cc2ccccc2)NS(=O)(=O)c2cccs2)cc1 (stereo unspecified)	n	n	u	n	u	n
Clc1cccc(CN2CCCCCCC2)c1Cl	n	n[10 µM]	u	n	n	u
Cc1cc(C)cc(NS(=O)(=O)c2ccc(NC(=S)NC(=O)c3cccs3)cc2)c1	n	x	10µM	u	n	n
Cc1cc(C)cc(NC(=S)NCc2cccs2)c1	14.1µM	n[10 µM]	n	n	n	n
c1ccc(-c2nn3c(Cn4nnc5ccccc54)nnc3s2)nc1	7.1µM	n	3.2µM	n	n	u
Cc1c(-n2c(SCC(=O)N(C)C3CCS(=O)(=O)C3)nc3ccccc3c2=O)c(=O)n(-c2ccccc2)n1C (stereo unspecified)	x	n	25.1µM	u	n	n
O=C(Nc1ccncc1)c1ccc2c(c1)C(=O)N(C1CCCCC1)C2=O	n	n	7.1µM	u	n	n
O=C1C(=O)c2ccccc2C(O)=C1C(CCc1ccccc1)C1=C(O)c2ccccc2C(=O)C1=O	u	n[10 µM]	u	x	x	x
CCc1ccc2nc(N(Cc3cccnc3)C(C)=O)sc2c1	x	x	x	n	x	x
O=C(O)/C=C\c1cnc[nH]1	x	n[1.9 µM]	x	x	x	x
COc1ccc(NC(=O)COC(=O)Cc2ccccc2[N+](=O)[O-])cc1OC	x	n	14µM	x	n	n
COc1ccc(N2CC(NC(=O)c3cccs3)CC2=O)cc1 (stereo unspecified)	x	x	x	n	x	x
CCn1c(=O)c(C(=O)Nc2ccsc2C(=O)OC)c(O)c2ccccc21	u	u	u	n	7.1µM	n
O=[N+]([O-])c1ccc(N2CCN(CCO)CC2)cc1Sc1nc2ccccc2[nH]1	n	n	n	n	n	n
O=C(c1ccco1)N1CCC2(CCCN(C(c3ccccc3)c3ccccc3)C2)CC1	n	n	u	x	x	x
Cc1ccc2cc(CCNC(=O)c3ccc(C)c([N+](=O)[O-])c3)c(=O)[nH]c2c1	n	n[10 µM]	n	n	n	n
Cc1ccccc1OC1C=CC(C#Cc2ccc(Br)cc2)OC1CO (stereo unspecified)	x	n[10 µM]	n[13.5 µM]	x	x	x
Cc1c(NC(=S)N/N=C/c2ccc([N+](=O)[O-])cc2O)c(=O)n(-c2ccccc2)n1C	x	n[10 µM]	x	x	n[9.22 µM]	10µM
